“And” between values parts separate entries of the source, which are not always exact repeats. Equal entries are not always repeated.
Test: qHTS profiling for inhibitors of Plasmodium falciparum (HB3) proliferation (AID 743324);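 also: 100% = DMSO vehicle wells and 0% = artemisinin-treated control wells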
Conditions: Plasmodium falciparum HB3 blood-stage proliferation; at 28.7 µM (top of the series)
Source text: Plasmodium falciparum is a virulent malarial parasite that kills 1-2 million people worldwide each year. Transmitted by mosquitoes, the sporozoite form of the parasite enters the blood stream to infect hepatocytes, where they become merozoites that infect red blood cells (erythrocytes). Within erythrocytes, merozoites begin a […] cycle of growth and division, after which the parasite is released to infect new red blood cells. Gametocytes, which form within erythrocytes as well, circulate in the bloodstream and are ingested by the mosquito, thereby completing the life cycle. To profile malarial isolates for differential chemical responses and to identify inhibitors of malarial growth, an assay that measures P. falciparum growth and replication within erythrocytes was employed. This assay uses a DNA binding fluorescent dye (SYBR Green) to detect parasite DNA following cell lysis. Because mature erythrocytes lack DNA, only Plasmodium-derived DNA is detected.
For screening 3 ul culture medium was dispensed into 1536 well black clear bottom plates (Aurora Biotechnologies) using a Multidrop Combi (Thermo Fisher Scientific Inc.), 23 nL compounds in DMSO were added by a pin tool (Kalypsys), and 5 ul of erythrocytes infected with P. falciparum (0.3% parasitemia, 2.5% hematocrit final concentration) were added. The plates were incubated at 37 C in a humidified incubator in 5% CO2 for 72 h, and 2 ul lysis buffer (20 mM Tris HCl, 10 mM EDTA, 0.16% saponin, […]% triton X, 10X SYBR Green I supplied as 10,000X […] by Invitrogen) was added to each well. The plates were mixed for 25 sec with gentle shaking and incubated overnight at room temperature in the dark. The following morning, fluorescence intensity at 485(14) nm excitation and 535(25) nm emission wavelengths was measured on an EnVision (Perkin Elmer) plate reader. Plate reads were normalized relative to the control inhibitor (0.29 uM artemisinin) and vehicle (DMSO) wells present on each plate and then corrected by an algorithm using vehicle-only control plates at the beginning and end of the compound plate stack.

| Structure (SMILES) | remaining proliferation (% of control), lower = more inhibition |
| --- | --- |
| Cc1ccc(C(=O)Nc2ccc(CN3CCN(C)CC3)c(C(F)(F)F)c2)cc1C#Cc1cnc2cccnn12 | -1.05% |
| COc1ccc(OC)c(-c2nnc3ccc(-c4ccc(OC)c(O[C@@H]5CCOC5)c4)nn23)c1 | 0.357% |
| O=C(O)[C@H](Cc1c[nH]c2ccccc12)N1C(=O)c2ccccc2C1=O | 85.6% |
| NC(=O)Nc1cc(-c2cccc(F)c2)sc1C(=O)N[C@H]1CCCNC1 | 0.699% |
| Cc1ccc(C(=O)Nc2cccc(C(F)(F)F)c2)cc1-c1ccc2nc(NCCN3CCOCC3)ncc2c1 | -1.12% |
| CC(C)(C)c1cnc(CSc2cnc(NC(=O)C3CCNCC3)s2)o1 | 7.19% |
| Nc1nc(Nc2ccc(S(N)(=O)=O)cc2)nn1C(=O)c1c(F)cccc1F | 10.9% |
| CC1=C(CO)C(=O)O[C@@H]([C@@H](C)[C@H]2CC[C@H]3[C@@H]4C[C@H]5O[C@]56[C@@H](O)C=CC(=O)[C@]6(C)[C@@H]4CC[C@]23C)C1 | -0.146% |
| COc1cc2c(Oc3ccc(NC(=O)C4(C(=O)Nc5ccc(F)cc5)CC4)cc3F)ccnc2cc1OCCCN1CCOCC1 | -0.88% |
| CC(=O)OCC(=O)[C@@]1(O)[C@H](C)C[C@H]2[C@@H]3C=C(C)C4=Cc5c(cnn5-c5ccccc5)C[C@]4(C)[C@@H]3[C@@H](O)C[C@@]21C | -1.72% |
| CCN(CC)CCCCNc1ncc2cc(-c3cc(OC)cc(OC)c3)c(NC(=O)NC(C)(C)C)nc2n1 | 0.178% |
| CCOc1cc2ncc(C#N)c(Nc3ccc(F)c(Cl)c3)c2cc1NC(=O)C=CCN(C)C | 0.199% |
| O=C(O)c1ccc2cc(-c3ccc(O)c(C45CC6CC(CC(C6)C4)C5)c3)ccc2c1 | -1.12% |
| C[C@@]12O[C@@H](C[C@]1(O)CO)n1c3ccccc3c3c4c(c5c6ccccc6n2c5c31)CNC4=O | 0.698% |
| CC(C)(C)OC(=O)Nc1ccc(-c2cc(C(=O)NCCCCCCC(=O)NO)no2)cc1 | 0.579% |
| O=C(NCCCNc1nc(Nc2cccc(NC(=O)N3CCCC3)c2)ncc1I)c1cccs1 | 1.48% and 5.6% |
| Cc1ccc(S(=O)(=O)Nc2cc(Cl)ccc2C(=O)Nc2nc(-c3ccccc3)cs2)cc1 | 8.77% |
| COc1cc2c(Nc3ccc(NC(=O)c4ccccc4)cc3)ncnc2cc1OCCCN1CCOCC1 | 3.78% |
| COc1cc2ncnc(Nc3ccc(F)c(Cl)c3)c2cc1NC(=O)C=CCN1CCCCC1 | 0.28% |
| Cn1c2cc(S(C)=O)sc2c2cnn(Cc3cccc(N)c3)c(=O)c21 (stereo not given) | 53.2% and 65.3% |

| Structure (SMILES) | remaining proliferation (% of control), lower = more inhibition |
| --- | --- |
| CC(NCc1ccc2c(c1)nc(NC(=O)c1ccc(-c3cn[nH]c3)s1)n2CC(C)(C)O)C(C)(C)C (stereo not given) | -1% |
| COCCn1c2c([n+](Cc3cnccn3)c1C)C(=O)c1ccccc1C2=O | -1.98% |
| Nc1ccc(C(=O)c2cc3c(ccc4ccccc43)[nH]2)cc1 | 99.1% |
| c1ccc2c(CCNc3ccc(Nc4ccncc4)cc3)c[nH]c2c1 | -0.777% |
| CC1(C)OC2=C(C(=O)c3ccccc3C2=O)[C@H](NCc2ccccc2)[C@H]1O | -1.28% |
| COc1cc2c(Oc3ccc4[nH]c(C)cc4c3F)ncnc2cc1OCCCN1CCCC1 | 0.351% |
| Cc1cnc(-c2cnc(NCCNc3ccc(C#N)cn3)nc2-c2ccc(Cl)cc2Cl)[nH]1 | 53.7% |
| CC[C@H](CO)Nc1nc(NCc2ccccc2)c2ncn(C(C)C)c2n1 | 19.5% |
| CC(C)(C)c1cc(NC(=O)Nc2ccc(-c3cn4c(n3)sc3cc(OCCN5CCOCC5)ccc34)cc2)no1 | -0.226% |
| C=C1C(=CC=C2CCCC3(C)[C@@H]([C@H](C)C=CC=CC(O)(CC)CC)CC[C@@H]23)C[C@@H](O)C[C@@H]1O (stereo not given in full) | 20.6% |
| C[C@@H]1CN(CC(=O)Nc2ccc3c(c2)Cc2cccc(-c4cc(=O)cc(N5CCOCC5)o4)c2S3)C[C@H](C)O1 | -0.663% |
| C=CC(=O)Nc1cccc(Oc2nc(Nc3ccc(N4CCN(C)CC4)cc3OC)ncc2Cl)c1 | 6.16% |
| CC(C)C[C@H](NC(=O)CNC(=O)c1cc(Cl)ccc1Cl)B(O)O | -0.908% |
| CC1(C)CCC(c2ccc(Cl)cc2)=C(CN2CCN(c3ccc(C(=O)NS(=O)(=O)c4ccc(N[C@H](CCN5CCOCC5)CSc5ccccc5)c(S(=O)(=O)C(F)(F)F)c4)cc3)CC2)C1 | -0.0239% |
| CC[C@@H]1C(=O)N(C)c2cnc(Nc3ccc(C(=O)NC4CCN(C)CC4)cc3OC)nc2N1C1CCCC1 | -0.331% |
| O=C(NC1CCNCC1)c1[nH]ncc1NC(=O)c1c(Cl)cccc1Cl | 9.9% and 2.81% |
| CN(C)CCCN=c1c2ccccc2n(C)c2[nH]c(=O)n(C)c(=O)c12 | 3.8% |
| Cc1cc(Nc2cc(NC(=O)c3c(Cl)cccc3Cl)ccn2)nc(N)n1 | -0.262% |
| CC(=O)Nc1sc2c(c1-c1nc3ccccc3s1)CNC2 | 74.7% |
| Cc1cn(-c2cc(NC(=O)c3ccc(C)c(Nc4nccc(-c5cccnc5)n4)c3)cc(C(F)(F)F)c2)cn1 | 2.94% |

— PubChem BioAssay (NCATS)
